# Screening data (PubChem BioAssay)
# Pemphigus Ab inh = inhibitors of pemphigus antibody binding to DSG3, primary screen, biochemical, bead-based, flow cytometry, scFv-GFP | Desmoglein-3 (Homo sapiens), P32926 | DSG3-coupled beads, scFv-anti-DSG3-GFP binding; active compounds read low | binding (percent of control), % at 10 µM | AID 588358, 2011 | actives 0.48% (n = 310,000);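 active = binding more than 3 SD below its plate's average and above zero; inconclusive = below that plate limit but binding exactly zero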;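 also: hits lower antibody fragment binding to DSG3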
# GRK2 aptamer HTS = compounds blocking aptamer binding on GRK2 – biochemical, human GRK2, bead flow cytometry, HTS, primary screen; FAM-aptamer displacement from GRK2; actives 0.59% (n = 330,000); AID 488847, 2010; Beta-adrenergic receptor kinase 1 (Homo sapiens), P25098; inhibition of aptamer binding, % at 10 µM;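 active = inhibition of aptamer binding above 40%, roughly 3 SD of noise, on plates passing a quality check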;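 also: median bead fluorescence of bound FAM aptamer so fluorescent compounds give negative values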
# VLA-4 inh = inhibition in human VLA-4 binding assay, primary screen, VLA-4 allosteric modulator project, MLPCN library, flow cytometry, VLA-4 expressing cells. ligand binding flow cytometry. inhibition, % (about 7 µM as worked out from the volumes in the protocol). actives 0.2% (n = 330,000). AID 2557, 2010; in the data active = inhibition above about 50%
# PREPL inh = PREPL enzyme inhibitors, primary screen, biochemical, fluorescence polarization; Prolyl endopeptidase-like (Homo sapiens), Q4J6C6; recombinant PREPL, fluorescence polarization activity-based probe; inhibition, % at 5.96 µM; actives 0.68% (n = 320,000); AID 2751, 2010
# Target sequence (Q4J6C6 whole entry, looked up): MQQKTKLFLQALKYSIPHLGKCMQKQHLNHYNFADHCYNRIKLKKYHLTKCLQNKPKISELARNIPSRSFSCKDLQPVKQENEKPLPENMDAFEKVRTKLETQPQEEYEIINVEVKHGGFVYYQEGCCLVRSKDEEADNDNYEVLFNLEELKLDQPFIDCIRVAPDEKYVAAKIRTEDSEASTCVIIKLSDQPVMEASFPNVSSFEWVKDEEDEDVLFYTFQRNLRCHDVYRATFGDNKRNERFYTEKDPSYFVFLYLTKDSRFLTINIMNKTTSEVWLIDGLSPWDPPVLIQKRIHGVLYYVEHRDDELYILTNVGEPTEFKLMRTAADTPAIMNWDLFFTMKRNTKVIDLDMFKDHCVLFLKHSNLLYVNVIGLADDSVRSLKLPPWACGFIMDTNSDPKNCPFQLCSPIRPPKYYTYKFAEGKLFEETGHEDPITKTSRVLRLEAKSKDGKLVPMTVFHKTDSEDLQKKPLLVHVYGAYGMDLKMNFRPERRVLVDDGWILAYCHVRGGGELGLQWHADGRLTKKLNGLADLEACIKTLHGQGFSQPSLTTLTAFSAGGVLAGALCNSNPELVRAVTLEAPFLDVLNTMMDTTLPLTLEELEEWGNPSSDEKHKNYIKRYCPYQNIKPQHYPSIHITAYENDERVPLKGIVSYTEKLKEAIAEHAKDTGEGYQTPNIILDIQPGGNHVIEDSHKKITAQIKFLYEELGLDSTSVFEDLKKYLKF
# JMJD2C inh = inhibitors of GASC-1 histone demethylase, primary screen, biochemical, fluorescence, DELFIA europium | Lysine-specific demethylase 4C (Homo sapiens), Q9H3R0 | GST-JMJD2C(1-420) H3K9me3 demethylation | inhibition, % at 2.35 µM | actives 0.069% (n = 330,000);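 active = more than half of a compound's replicate wells show inhibition beyond 50%, single wells judged on their own value; inconclusive = some, but no more than half, of replicates pass 50% inhibition; inactive = no replicate passes 50% inhibition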;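 also: signal counts dimethyl H3K9 product captured on neutravidin plate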
# PREPL inh cf = human PREPL enzyme inhibitors, confirmation, biochemical, fluorescence polarization | shares compounds with PREPL inh | recombinant PREPL, fluorescence polarization activity probe | inhibition, % at 5.96 µM | actives 67% (n = 2,000)
# GRK2 CP1 = GRK2 aptamer-displacing inhibitors, retest, confirmation, biochemical, cherry pick 1, bead flow cytometry | shares compounds with GRK2 aptamer HTS | bead-bound GRK2, FAM-aptamer displacement | aptamer displacement, % at 10 µM | actives 4% (n = 2,000);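 active = aptamer displacement above 40%, near three times the noise of non-fluorescent compounds, on plates passing quality checks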;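 also: negative values mostly reflect intrinsic compound fluorescence rather than true enhancement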
# Aptamer quench 1 = fluorescent aptamer quenching in GRK2 counter-screen dose response. shares compounds with GRK2 aptamer HTS. Fluorescent RNA aptamer beads, flow cytometry; active compounds read high. fluorescence change (kMESF span), kMESF (test concentration not listed). 110 tested, under 10 active. AID 504521;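 active = compounds whose bead fluorescence drops by more than 37 kMESF across the dose range, marking them as dye quenchers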
# Aptamer quench SP = counter-screen for GRK2 aptamer inhibitors: fluorescent aptamer quenchers | shares compounds with GRK2 aptamer HTS | Carboxyfluorescein RNA aptamer on beads, flow cytometry quenching; active compounds read low | fluorescence response (% of DMSO), % at 10 µM | 2,000 tested, under 10 active;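 active = compounds that quench the bead-bound fluorescent RNA probe, cutting fluorescence to under half of the solvent control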;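 also: counterscreen run without GRK2 so only probe quenching by compound is measured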
# GRK2 confirm 2 = GRK2 aptamer-displacing inhibitors, hit retest, confirmation, biochemical, cherry pick 2, bead flow cytometry. inhibition of aptamer binding, % at 10 µM. 360 tested, under 10 active. bead-bound GRK2, FAM-aptamer displacement. shares compounds with GRK2 aptamer HTS;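 active = inhibition of aptamer binding above 40%, about triple the noise seen with nonglowing compounds, on plates passing quality control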;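 also: negative values mostly come from compounds that fluoresce themselves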
# FAM quench SP = aptamer fluorescence quenching in GRK2 counter-screen. shares compounds with GRK2 aptamer HTS. fluorescence response vs DMSO, % at 10 µM. 360 tested, under 10 active. carboxyfluorescein RNA aptamer beads, flow cytometry quenching; active compounds read low. AID 588494;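 active = response vs DMSO under 50%, meaning signal dropped by over half, treated as fluorescence quencher; inconclusive = no clear call, values can overlap the other calls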;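 also: labelled aptamer on streptavidin beads without GRK2 as a quench counter-screen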
# Numbers stand for hits; - = inactive; ? = inconclusive; . = not tested or not shown. An excerpt weighted towards active compounds, which were near 1.6% of everything screened. Rule as the data show it, unless noted: active = inhibition above about 43%; inactive = the rest.
SMILES,Pemphigus Ab inh,GRK2 aptamer HTS,VLA-4 inh,PREPL inh,JMJD2C inh,GRK2 CP1,Aptamer quench SP,others
CC(C)CNc1c2c(nc3ccccc13)CCC2,-,-,-,-,-,.,.,GRK2 confirm 2=-;FAM quench SP=-
O=C(O)c1cccc(NC(=O)N2C[C@H]3C[C@@H](C2)c2cccc(=O)n2C3)c1,-,-,-,-,-,.,.,
COc1ccc(CCNCc2ccncc2)cc1,-,-,-,-,-,.,.,
C=CCN1C(=O)C2(C(C(=O)OCC)=C(N)Oc3ccccc32)c2c1c1ccccc1oc2=O (stereo unspecified),.,-,-,-,-,.,.,
CCN(CC)S(=O)(=O)c1ccc(N=Cc2c(O)n(-c3ccccc3)c(=O)[nH]c2=O)cc1,-,-,-,-,-,.,.,
O=C1NCCCCC1(Cl)Cl,-,.,.,.,.,.,.,
O=c1[nH]c(=O)n(CCc2ccc(F)cc2)c(O)c1C=NCCCn1ccnc1,-,-,-,-,-,.,.,
O=c1c2ccccc2nc(/C=C\c2ccccc2[N+](=O)[O-])n1-c1ccccc1O,-,45,-,-,-,-,-,
Cc1cc(/C=C2\C(=O)NC(=O)N(Cc3ccccc3Cl)C2=O)c(C)n1-c1ccc(C(=O)O)cc1,-,77,-,-,?,-,-,
c1ccc(CNc2c3c(nc4ccccc24)CCC3)cc1,-,-,-,-,-,.,.,
CC1(O)CCN2C(=O)CCc3cccc1c32 (stereo unspecified),-,41,-,-,-,-,-,
Cc1cc(/C=C2\C(=O)NC(=O)N(Cc3ccco3)C2=O)c(C)n1-c1ccc(C(=O)O)cc1,-,-,-,-,-,.,.,
O=c1[nH]c(CN2CCNCC2)nc2ccccc12,-,-,-,-,-,.,.,GRK2 confirm 2=-;FAM quench SP=-
COc1cc(CN2CCNCC2)cc(OC)c1OC,-,-,-,-,-,.,.,
CCOC(=O)C1=C(N)OC2=C(C(=O)CCC2)C12C(=O)N(C)c1ccccc12 (stereo unspecified),-,-,-,-,-,.,.,
O=C1C(=O)c2ccccc2-c2ccccc21,-,-,-,53,-,.,.,PREPL inh cf=50
O=C1NC(=O)N(Cc2ccco2)C(=O)/C1=C/C=C/c1ccco1,-,-,-,-,-,-,-,
Cc1nc2c(=O)n(C)c(=O)nc-2n(C)n1,-,41,-,44,92,63,-,PREPL inh cf=51;Aptamer quench 1=-
CCNC(=O)[C@H]1O[C@@H](n2cnc3c(N)ncnc32)[C@H](O)[C@@H]1O,-,-,-,-,-,-,-,
CCc1ccc(N2C(=O)NC(=O)/C(=C\c3cc(C)n(-c4cc(C(=O)O)cc(C(=O)O)c4)c3C)C2=O)cc1,-,58,-,-,-,-,-,
Cc1ccc(-n2c(C)cc(/C=C3/C(=O)NC(=O)N(Cc4ccco4)C3=O)c2C)cc1,-,-,-,-,-,.,.,
Nc1ncnc2c1ncn2[C@@H]1O[C@H](COP(=O)(O)CP(=O)(O)O)[C@@H](O)[C@H]1O,-,.,.,.,.,.,.,
Cc1ccc(N2C(=O)NC(=O)/C(=C\c3cc(C)n(-c4cc(C(=O)O)cc(C(=O)O)c4)c3C)C2=O)cc1,-,-,-,-,-,.,.,
Clc1ccc(C2NCCc3[nH]cnc32)cc1 (stereo unspecified),-,-,-,-,-,.,.,
CCOC(=O)c1c(/N=C/c2c(O)n(-c3ccccc3F)c(=S)[nH]c2=O)sc2c1CCCC2,-,54,-,-,-,-,-,
SMILES,Pemphigus Ab inh,GRK2 aptamer HTS,VLA-4 inh,PREPL inh,JMJD2C inh,GRK2 CP1,Aptamer quench SP,others
CCOC(=O)C1CCN(/C=C2/C(=O)NC(=O)N(Cc3ccco3)C2=O)CC1,-,82,-,-,-,-,-,
O=C(O)C1C2CCC(O2)C1C(=O)NC1CCCCC1 (stereo unspecified),.,-,-,-,-,.,.,
Cc1ccccc1OP(N)(=O)Oc1ccccc1C,-,52,-,-,-,-,-,
COc1ccc(CN2CCNCC2)c(OC)c1OC,-,-,-,-,-,-,-,
CCOC(=O)c1c(NS(=O)(=O)c2ccccc2)n(CCCOC)c2nc3ccccc3nc12,-,-,-,46,-,.,.,PREPL inh cf=-
CCn1nc(-c2ccccc2)nc2c(=O)n(C)c(=O)nc1-2,-,54,-,56,-,.,.,PREPL inh cf=44
O=C1c2cccc3cccc(c23)C(=O)N1/N=C/c1c(O)n(-c2ccccc2)c(=O)[nH]c1=O,.,62,-,-,-,-,-,
COC(=O)C1=C(c2c(C)noc2C)C[C@@H]2CC[C@H]1N2C(=O)NCCO,-,75,-,-,-,-,-,
CCCCCC1(C(C)C)C(=O)NC(=S)NC1=O,-,.,.,.,.,.,.,
COC(=O)C1=C(c2cccc(OCc3ccccc3)c2)C[C@@H]2CC[C@H]1N2C(=O)NCCc1ccc(F)cc1,.,98,-,-,.,-,-,
CCOC(=O)c1c(/N=C/c2c(O)n(-c3ccc(F)cc3)c(=S)[nH]c2=O)sc2c1CCCC2,-,-,-,-,-,.,.,
Cc1ccc(OCCn2cccc2/C=C2/C(=O)NC(=O)N(Cc3ccco3)C2=O)cc1,-,-,-,-,-,-,-,
O=C1NCCN2CCCC12 (stereo unspecified),-,-,-,-,-,.,.,
